In ChEMBL document CHEMBL4513216, “Probing the Open Global Health Chemical Diversity Library for Multistage-Active Starting Points for Next-Generation Antimalarials” (ACS Infect Dis, 2020):
Out of some 69,000 compounds screened, about 8,600 (12%) showed an effect of 50% or more. This is one part of a sample in which strong results are shown more often than they occur.

tested on: Plasmodium berghei; test: Screen against P. berghei liver stage (PbLuc), transformed with Luciferase, at 10uM; assay type: functional, HepG2; conditions: tested at 10 uM

| Structure (SMILES) | INHIBITION [%] |
| --- | --- |
| COc1cccnc1NC(=O)COc1c(C)cccc1C | 36.5 |
| CN(CCc1ccccc1)c1cnn(CC(=O)N2CCSCC2)c(=O)c1 | 38.5 |
| O=C(c1ccc(F)cc1Cl)N1CCn2c(nnc2C(F)(F)F)C1 | 68.8 |
| Cn1cc(CN2CCC3(CC2)CC(Nc2nccs2)CO3)cn1 (centres undefined) | 13.6 |
| CC(C)c1noc(C(C)Nc2nccc(CCC(F)(F)F)n2)n1 (centres undefined) | 29.6 |
| COCCO[C@H]1CCN(C(=O)C2CCOCC2)[C@H]1Cc1ccncc1 | 26.7 |
| Cc1cc(C(=O)N2CCc3nnc(N)cc3C2)c(C)n1C1CC1 | -15.8 |
| Cc1cc(C)cc(CN2CCC3(CC2)CC(Nc2ncccn2)CO3)c1 (centres undefined) | 50.7 |
| CC(=O)N1CCN(C(=O)NC(C)C)CC2(CNC(=O)C2)C1 (centres undefined) | -2.17 |
| CNc1cncc(C2CCCN2C(=O)c2ccc3nc(C)[nH]c3c2)n1 (centres undefined) | 2.6 |
| COCCC(=O)NC1CCN(CC2(c3cccc(F)c3)CCCC2)CC1 | 12.3 |
| Cc1cccc(C2CCCN(S(=O)(=O)c3cccnc3)C2)n1 (centres undefined) | 19.36 |
| CC(NC(=O)N1CCS(=O)(=O)CC1)c1c(F)cccc1Cl (centres undefined) | -5.275 |
| Cc1cc(C(=O)N2CCCCC2c2nc3cc(F)ccc3[nH]2)no1 (centres undefined) | 4.97 |
| O=C(NCCc1ccccc1)N1C[C@@H]2C[C@H](C(=O)N3CCCC3)[C@H](C1)O2 | 57.1 |
| Cc1ccccc1C(=O)N1CCC2(CC1)CC(c1cnn(C)c1)CO2 (centres undefined) | 53.2 |
| CSc1ccccc1C(=O)NCCCN1CCc2ccccc2C1 | 5.03 |
| Cc1cc(S(=O)(=O)N2CCC(S(C)(=O)=O)CC2)ccc1F | 16.6 |
| COCCN1CC[C@]2(CN(C(=O)c3cccs3)C[C@H]2C)C1=O | 22.4 |
| CCc1nc(Cn2c(=O)c3c(C(F)(F)F)cc(C)nc3n2C)no1 | 10.5 |
| Cc1cnn(CC2CCCN2Cc2coc(-c3cccc(F)c3)n2)c1 (centres undefined) | 80.8 |
| O=C(CCCOc1cccc(F)c1)N1CCCC(n2cncn2)C1 (centres undefined) | -49.5 |
| CSCC(C)(O)CNC(=O)c1cc(Br)ccc1Cl (centres undefined) | 55.4 |

| Structure (SMILES) | INHIBITION [%] |
| --- | --- |
| Cc1cnn(CC2CCCN2C(=O)c2ccc3[nH]c(=O)[nH]c3c2)c1 (centres undefined) | 17.5 |
| CCCC(C)CN1CCC(n2cc(C3CCCC3)nn2)CC1 (centres undefined) | 61.1 |
| C[C@@H]1C[C@@H]2CCN(Cc3ccccn3)C[C@H]2O1 | 55.5 |
| Cc1cc(OCc2ccc(C(=O)O)s2)ccc1Cl | -61.9 |
| CCC(=O)NCCc1cc2nc(-c3ccncc3)ccn2n1 | 21.4 |
| Cc1csc2ncnc(N3CCC(Cn4cc(C(C)(C)N)nn4)CC3)c12 | 84.2 |
| Cc1noc(CCNC(=O)NCc2ccc(OC3CCCC3)cc2)n1 | -33.4 |
| Cc1nc(C)n(CC2CCCCN2Cc2ncc(C(C)(C)C)o2)n1 (centres undefined) | 31 |
| OC(CNCCn1cccn1)c1cccc(Br)c1 (centres undefined) | 11.2 |
| CC(CNS(N)(=O)=O)Oc1cccc(Cl)c1 (centres undefined) | 14.9 |
| CCN(CC)C(=O)[C@@H]1C[C@H](N)CN1c1nnc(-c2ccccc2)s1 | 56.3 |
| C/C(Cl)=C/CNC(=O)C1CCC2(CC1)CN(C)C(=O)c1ccccc1O2 (centres undefined) | 7.96 |
| CCCc1nc(CN(CC)Cc2ccc(O)c(C(=O)O)c2)no1 | 14.3 |
| COC(=O)CNC(=O)c1nc(Cl)sc1C(C)C | -17.6 |
| O=C(NS(=O)(=O)c1ccc(F)cc1)C1CCOc2ccccc21 (centres undefined) | 48.5 |
| CN(C)C(=O)CN1C[C@H]2CC[C@@H](C1)N(Cc1cc(F)ccc1F)C2 | 0.139 |
| N#Cc1cccc(N2CCCC(CO)(CCOc3ccccc3)C2)n1 (centres undefined) | 25.7 |
| N#Cc1c[nH]nc1NCc1ccc2c(c1)OCO2 | -5.51 |
| CN(C)c1ncccc1CNS(=O)(=O)c1cc(F)ccc1F | -27.8 |
| O=C(CCc1ccc2c(c1)CCO2)Nc1nnn[nH]1 | 28.6 |
| COc1cccc(N2CCN(Cc3ncc[nH]3)CC2=O)c1 | -26.5 |
| COCC1c2c(cnn2C)CCN1Cc1ccc(F)cc1 (centres undefined) | 21.6 |
| Cc1ccc(CN2CC[C@H]3C(=O)N(Cc4cccnc4)CCO[C@H]3C2)o1 | 33.4 |

| Structure (SMILES) | INHIBITION [%] |
| --- | --- |
| CC(C)N1CCC(CC(=O)N2CCC(C(O)c3nccn3C)CC2)CC1 (centres undefined) | 46.7 |
| CNC(=O)C1(c2cnccn2)CCCN1C(=O)c1c(F)cccc1F (centres undefined) | 34 |
| CN(CCCc1ccc(C(F)(F)F)cc1)Cc1nccn1C | 66.8 |
| Cc1noc(C)c1CN1C(=O)[C@@H]2CC[C@H]1CN(Cc1ccc(Cl)cc1)C2 | -48.1 |
| CN1CCCC[C@@H]2[C@H]1[C@@H](c1ccccc1)CCN2C(=O)c1cnccn1 | 46.1 |
| CC(=O)NCC1CCN(c2cc(C)nc(-c3ccncc3)n2)CC1 | 33.3 |
| COc1ccc(F)c(CN2CCCC(O)(CNCc3ccoc3)C2=O)c1 (centres undefined) | 34.1 |
| O=C(Nc1ncn(CC(=O)N2CCCCCC2)n1)C1CCCC1 | 2.7 |
| CCn1c(C)nnc1SCCNc1nc(C)ncc1S(C)(=O)=O | -22.4 |
| COc1ccc(NC(C)=O)c(N2CCN(C(C)=O)CC2)n1 | 80.1 |
| CN(CCCNC(=O)C1CCc2cn[nH]c2C1)c1ccc(F)cc1 (centres undefined) | 31.2 |
| CS(=O)(=O)Cc1ccc(Cl)cc1NCc1ccccc1F | 38 |
| O=C(C1CC1)N1CC[C@H]2C(=O)N(c3ccsc3)CCO[C@H]2C1 | 33 |
| CCNC(=O)N1CCC2(C1)c1ccccc1S(=O)(=O)N2CCOC (centres undefined) | -1.15 |
| CN(C)c1nc2c(c(NCc3nnc4n3CCCCC4)n1)CCNC2 | 5.78 |
| CO[C@@H]1CC[C@@H](NC(=O)CCc2ccc(Cl)cc2)[C@H]1O | 5.35 |
| O=C1CCC(C(=O)N2CCOC(Cc3ccc(F)cc3)C2)=NN1 (centres undefined) | -11.6 |
| CC(C)(C)OC(=O)NCCc1csc(N2CCCC2)n1 | 65.4 |
| COCCN1CCCC(c2cncc(Oc3ccccc3OC)n2)C1 (centres undefined) | -5.71 |
| Cc1ncc(C(=O)NCCNc2ncnc3sccc23)s1 | 77.1 |
| c1cnc(NCc2nnn3c2CN(Cc2ccsc2)CCC3)nc1 | 39.8 |
| OCCN1CCN(Cc2coc(-c3cccc(F)c3)n2)CC1 | 48.4 |
| COCC1CC2(CCN(C(C)=O)CC2)CN1Cc1csc(C)n1 (centres undefined) | 79.6 |
